Laboratory results reported in ChEMBL document CHEMBL4513160, “CO-ADD screening of MMV (CH) - Small Polar Library”.
Screen size: about 18,000 compounds; fewer than 10 showed an effect of 50% or more. Only a sample is shown.

System: Pseudomonas aeruginosa
Assay: Antibacterial activity against Pseudomonas aeruginosa PAO397 [PAO1 d(mexAB-oprM) d(mexCD-oprJ) d(mexEF-oprN) d(mexJKL) d(mexXY) d(opmH)] (CO-ADD:GN_211); MIC in CAMBH media using NBS plates, by OD(600)
Format: functional
Conditions: Concentration 300 ug.mL-1, ASSAY_TEST Inhibition of Bacterial Growth, detection method Absorption (OD600), MEDIA CAMHB, plate type 384well, CORNING #3640, time 18 hr

SMILES	Inhibition [%]
CCOc1cccc(NC(=O)c2ccc(C)[nH]c2=O)n1	14.98
Cc1cccc(CNCCS(=O)(=O)N2CCOCC2)c1	-1.09
CN(C)C(CNC1=NCCN1)c1ccsc1 (centres undefined)	-1.92
CN1CCC(CN(C)Cc2cncs2)C1 (centres undefined)	2.31
NCC1CCCOC1 (centres undefined)	10.08
CCCOc1cccc(NCCCS(C)(=O)=O)c1	1.09
C=C(C)CN1CCC(NC(=O)NC2CC2)CC1	-6.54
NC(=O)NCC1CCN(Cc2ccccc2)C1 (centres undefined)	-16
Cc1cc(CO)ccc1N1CCOCC1	6.45
O=C(NC1CC1)c1n[nH]c2ccccc12	-5.33
CC1(C)C(=O)NCCN1S(=O)(=O)c1ccccc1	-8.7
CCNC(=O)CSc1nc(C)c(C)n1CCOC	3.04
c1cn(-c2cc(N3CCSCC3)ncn2)cn1	8.05
COc1cc(F)c(S(=O)(=O)N(C)CC(N)=O)cc1OC	33.48
COc1ccc(C(=O)N2C[C@@H](CO)[C@H](N(C)C)C2)cn1	-8.8
Cc1cc(C)cc(OCC(=O)N2CCNCC2)c1	-0.07
CN1CC[C@H]2CN(C(=O)CCCc3cn[nH]c3)C[C@H]21	-2.24

SMILES	Inhibition [%]
CCCNC(=O)C1CCN(c2ncccc2C#N)CC1	-18.27
O=C(CCCc1nccs1)NCC(=O)N1CCCCC1	-6.34
COCCNC(=O)CN1CCC2(CC1)OCCO2	24.44
CC(CS(C)(=O)=O)NC(=O)C(C)(C)C (centres undefined)	-7.14
COCCNCCNC(=O)c1ccc(Cl)c(C)c1	-10.19
CN1N=C(C(=O)Nc2ccc(Cl)cn2)CCC1=O	8.23
COCCCn1c(SC2CCCCNC2=O)n[nH]c1=O (centres undefined)	-25.74
N#Cc1ccc(CN)cc1F	2.48
Cn1nc(C(=O)Nc2nc(CC(N)=O)cs2)ccc1=O	12.8
CN1CCCC(CCN)C1 (centres undefined)	8.27
CCN(Cc1[nH]cnc1C)C1CCS(=O)(=O)C1 (centres undefined)	6.36
CN(C)c1ncccc1CNC(=O)COCC1CC1	-2.02
COc1nc(C)ccc1C#N	11.86
O=C(CN1CCNC(=O)C1)NCCOc1ccccc1	25.17
CCc1cccc(S(=O)(=O)N2CC[C@H](N)C2)c1	-15.97
Cc1cc(NC(=O)NCC2CCN(CCO)CC2)no1	13.32
Cc1ncccc1CN1CCCCC1(C)C(N)=O (centres undefined)	-20.64
